For one sequence, binding signal results are on record in article PMC7862700, “An all-to-all approach to the identification of sequence-specific readers for epigenetic DNA modifications on cytosine”.

Common to all, as to assay: DAPPL (digital affinity profiling via proximity ligation, sequencing); 10 mM Tris-HCl pH 7.5, 50 mM NaCl, 1 mM DTT, 4% glycerol, room temperature, 30 min; GST-TFs on glutathione beads, 16-mer random dsDNA library, 0.1% formaldehyde crosslink after washing; high values mean tight binding
One assay addresses T1, FEV (Homo sapiens, UniProt Q99581 1-238).
T1 sequence: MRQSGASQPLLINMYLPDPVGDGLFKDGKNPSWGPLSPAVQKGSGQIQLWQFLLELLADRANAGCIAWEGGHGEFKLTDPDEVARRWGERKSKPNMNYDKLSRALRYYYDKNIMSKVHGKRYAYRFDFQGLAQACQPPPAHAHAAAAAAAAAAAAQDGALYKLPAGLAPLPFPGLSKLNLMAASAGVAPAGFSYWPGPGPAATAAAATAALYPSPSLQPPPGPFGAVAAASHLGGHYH
The note with it: protein: recombinant; tags: N-terminal GST; dsDNA, one strand shown. The essentials: (§1)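 Binding signal is given per hexamer as its read frequency for a factor divided by its frequency in the tag-only sample. GST-fused human transcription factors were expressed in yeast, captured on glutathione beads, barcoded with DNA and pooled with that sample, then incubated with 200 nmole of a 16-mer random double-stranded DNA library in Tris/NaCl/DTT/glycerol buffer for 30 min at room temperature. The pools were then washed, crosslinked, proximity-ligated, amplified by PCR and sequenced on an Illumina NextSeq500.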

A further assay concerns the target ETV5 (Homo sapiens, UniProt P41161 1-510). The note with it: protein: recombinant; tags: N-terminal GST; dsDNA, one strand shown. The procedure, abridged: as §1
The next assay addresses HSF1 (Homo sapiens, UniProt Q00613 1-529). The settings on record: protein: recombinant; tags: N-terminal GST; chain copies: 3; dsDNA, one strand shown. The procedure, abridged:
as §1

Another assay addresses T2, SPIC (Homo sapiens, UniProt Q8N5J4 1-248).
T2 sequence: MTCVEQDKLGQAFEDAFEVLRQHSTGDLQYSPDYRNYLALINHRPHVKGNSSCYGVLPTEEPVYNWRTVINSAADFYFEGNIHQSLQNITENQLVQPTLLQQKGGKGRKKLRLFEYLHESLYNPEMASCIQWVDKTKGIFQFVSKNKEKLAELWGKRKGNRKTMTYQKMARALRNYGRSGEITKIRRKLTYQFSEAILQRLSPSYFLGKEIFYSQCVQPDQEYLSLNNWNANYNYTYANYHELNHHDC
The note with it: protein: recombinant; tags: N-terminal GST; dsDNA, one strand shown. The procedure, abridged: as §1

Another assay deals with ELF4 (Homo sapiens, UniProt Q99607 1-663). The note with it: protein: recombinant; tags: N-terminal GST; dsDNA, one strand shown. The essentials:
as §1

The target in a further assay is T3, ELK4 (Homo sapiens, UniProt P28324-2 1-405).
T3 sequence: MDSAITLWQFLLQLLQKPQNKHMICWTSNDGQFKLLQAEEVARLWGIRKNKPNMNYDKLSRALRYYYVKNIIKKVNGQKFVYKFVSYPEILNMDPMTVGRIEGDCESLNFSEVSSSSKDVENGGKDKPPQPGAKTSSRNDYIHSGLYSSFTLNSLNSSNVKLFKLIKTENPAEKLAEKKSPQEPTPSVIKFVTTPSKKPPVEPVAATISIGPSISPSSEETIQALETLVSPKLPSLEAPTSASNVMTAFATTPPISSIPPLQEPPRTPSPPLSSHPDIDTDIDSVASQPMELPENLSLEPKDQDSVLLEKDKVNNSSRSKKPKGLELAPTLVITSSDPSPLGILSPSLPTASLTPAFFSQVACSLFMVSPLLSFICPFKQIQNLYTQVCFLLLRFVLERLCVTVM
The note with it: protein: recombinant; tags: N-terminal GST; dsDNA, one strand shown. The essentials:
as §1

Another assay concerns the target T4, ETV2 (Homo sapiens, UniProt O00321 1-342).
T4 sequence: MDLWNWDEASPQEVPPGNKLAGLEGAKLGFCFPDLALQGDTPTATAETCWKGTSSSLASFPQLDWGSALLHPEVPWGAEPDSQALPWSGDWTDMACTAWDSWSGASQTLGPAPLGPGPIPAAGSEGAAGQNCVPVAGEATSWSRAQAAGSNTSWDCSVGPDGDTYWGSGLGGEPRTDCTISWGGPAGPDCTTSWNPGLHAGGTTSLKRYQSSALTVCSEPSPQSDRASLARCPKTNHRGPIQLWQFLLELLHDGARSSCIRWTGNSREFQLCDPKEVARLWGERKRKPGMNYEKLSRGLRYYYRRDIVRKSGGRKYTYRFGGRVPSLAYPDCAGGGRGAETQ
The note with it: protein: recombinant; tags: N-terminal GST; dsDNA, one strand shown. The procedure, abridged: as §1

In the next assay the target is T5, ELF3 (Homo sapiens, UniProt P78545 1-371).
T5 sequence: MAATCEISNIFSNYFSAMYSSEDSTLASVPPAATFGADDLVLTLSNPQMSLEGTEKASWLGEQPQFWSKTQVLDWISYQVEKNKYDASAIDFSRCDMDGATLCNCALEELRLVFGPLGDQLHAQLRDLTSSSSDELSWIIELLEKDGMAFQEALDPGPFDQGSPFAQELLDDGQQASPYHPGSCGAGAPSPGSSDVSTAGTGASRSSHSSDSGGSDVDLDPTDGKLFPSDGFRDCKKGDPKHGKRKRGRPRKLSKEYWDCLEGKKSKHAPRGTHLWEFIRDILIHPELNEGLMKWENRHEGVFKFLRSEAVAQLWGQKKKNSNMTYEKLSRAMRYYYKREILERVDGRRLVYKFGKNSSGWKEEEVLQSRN
The note with it: protein: recombinant; tags: N-terminal GST; dsDNA, one strand shown. The procedure, abridged: as §1

In a further assay the target is CRX (Homo sapiens, UniProt O43186 1-299). The note with it: protein: recombinant; tags: N-terminal GST; dsDNA, one strand shown. The procedure, abridged:
as §1

For another assay, the target named is ETV1 (Homo sapiens, UniProt P50549 1-477). The settings on record: protein: recombinant; tags: N-terminal GST; dsDNA, one strand shown. The essentials:
as §1

Another assay has as its target T6, ERF (Homo sapiens, UniProt P50548 1-548).
T6 sequence: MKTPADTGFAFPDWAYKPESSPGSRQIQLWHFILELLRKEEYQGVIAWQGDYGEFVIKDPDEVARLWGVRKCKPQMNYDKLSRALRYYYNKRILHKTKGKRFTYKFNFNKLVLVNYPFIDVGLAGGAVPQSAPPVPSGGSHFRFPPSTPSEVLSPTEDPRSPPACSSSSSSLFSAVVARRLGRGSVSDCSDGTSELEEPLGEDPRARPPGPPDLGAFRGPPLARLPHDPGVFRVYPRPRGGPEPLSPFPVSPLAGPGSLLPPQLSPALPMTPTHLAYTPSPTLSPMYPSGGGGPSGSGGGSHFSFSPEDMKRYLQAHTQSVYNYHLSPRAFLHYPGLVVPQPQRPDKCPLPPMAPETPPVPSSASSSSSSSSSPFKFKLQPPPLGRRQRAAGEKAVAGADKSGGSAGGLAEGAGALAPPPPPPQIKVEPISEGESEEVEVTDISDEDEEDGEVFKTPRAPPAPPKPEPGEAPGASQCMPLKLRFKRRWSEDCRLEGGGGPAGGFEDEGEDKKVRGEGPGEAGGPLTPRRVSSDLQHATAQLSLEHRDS
The settings on record: protein: recombinant; tags: N-terminal GST; dsDNA, one strand shown. The essentials: as §1

In a further assay the target is T7, ETV3L (Homo sapiens, UniProt Q6ZN32 1-361).
T7 sequence: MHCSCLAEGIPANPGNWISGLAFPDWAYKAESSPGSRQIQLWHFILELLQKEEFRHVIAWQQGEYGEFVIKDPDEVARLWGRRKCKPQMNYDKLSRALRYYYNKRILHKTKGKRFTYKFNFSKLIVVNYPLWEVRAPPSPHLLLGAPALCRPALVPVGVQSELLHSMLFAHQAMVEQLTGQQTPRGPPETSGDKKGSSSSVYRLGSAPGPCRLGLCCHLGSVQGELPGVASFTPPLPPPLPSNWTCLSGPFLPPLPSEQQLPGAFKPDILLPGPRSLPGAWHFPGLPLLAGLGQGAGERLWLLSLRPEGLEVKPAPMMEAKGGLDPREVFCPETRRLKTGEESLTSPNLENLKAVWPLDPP
The settings on record: protein: recombinant; tags: N-terminal GST; dsDNA, one strand shown. The procedure, abridged:
as §1

In a further assay the target is T8, ETS2 (Homo sapiens, UniProt P15036 1-469).
T8 sequence: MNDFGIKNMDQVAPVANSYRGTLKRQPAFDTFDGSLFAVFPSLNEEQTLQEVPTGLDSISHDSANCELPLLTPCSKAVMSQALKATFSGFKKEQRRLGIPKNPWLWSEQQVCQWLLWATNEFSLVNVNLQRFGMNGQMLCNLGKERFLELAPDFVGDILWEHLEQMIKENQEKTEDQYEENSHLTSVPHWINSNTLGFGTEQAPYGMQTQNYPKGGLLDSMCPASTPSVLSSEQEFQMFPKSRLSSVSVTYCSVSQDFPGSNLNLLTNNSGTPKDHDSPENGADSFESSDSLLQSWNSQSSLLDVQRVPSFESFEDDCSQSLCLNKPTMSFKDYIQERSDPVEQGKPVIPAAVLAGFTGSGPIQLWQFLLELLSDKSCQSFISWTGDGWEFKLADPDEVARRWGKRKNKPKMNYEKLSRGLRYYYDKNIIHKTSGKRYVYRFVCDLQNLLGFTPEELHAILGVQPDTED
The note with it: protein: recombinant; tags: N-terminal GST; dsDNA, one strand shown. The procedure, abridged: as §1

The target in another assay is T9, SPDEF (Homo sapiens, UniProt O95238 1-335).
T9 sequence: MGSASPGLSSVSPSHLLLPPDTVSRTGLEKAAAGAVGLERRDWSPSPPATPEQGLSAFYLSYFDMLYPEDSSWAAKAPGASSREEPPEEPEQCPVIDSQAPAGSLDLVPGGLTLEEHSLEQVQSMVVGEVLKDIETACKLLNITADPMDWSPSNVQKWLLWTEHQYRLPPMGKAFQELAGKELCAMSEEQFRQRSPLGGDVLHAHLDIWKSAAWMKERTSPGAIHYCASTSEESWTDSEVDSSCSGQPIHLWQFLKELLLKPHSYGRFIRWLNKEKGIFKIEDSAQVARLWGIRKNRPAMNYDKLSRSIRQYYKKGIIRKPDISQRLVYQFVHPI
The settings on record: protein: recombinant; tags: N-terminal GST; dsDNA, one strand shown. The essentials: as §1

A further assay has as its target T10, ETV7 (Homo sapiens, UniProt Q9Y603 1-341).
T10 sequence: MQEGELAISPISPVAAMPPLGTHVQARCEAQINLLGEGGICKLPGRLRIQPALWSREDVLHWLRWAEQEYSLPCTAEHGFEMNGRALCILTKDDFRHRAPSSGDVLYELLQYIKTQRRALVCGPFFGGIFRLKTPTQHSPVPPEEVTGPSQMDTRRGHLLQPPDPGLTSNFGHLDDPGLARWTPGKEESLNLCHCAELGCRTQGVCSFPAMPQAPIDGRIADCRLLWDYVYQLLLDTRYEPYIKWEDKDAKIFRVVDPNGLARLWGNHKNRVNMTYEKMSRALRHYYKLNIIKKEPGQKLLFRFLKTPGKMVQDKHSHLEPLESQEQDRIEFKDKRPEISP
The note with it: protein: recombinant; tags: N-terminal GST; dsDNA, one strand shown. The procedure, abridged: as §1

Another assay addresses T11, ELF5 (Homo sapiens, UniProt Q9UKW6-2 1-255).
T11 sequence: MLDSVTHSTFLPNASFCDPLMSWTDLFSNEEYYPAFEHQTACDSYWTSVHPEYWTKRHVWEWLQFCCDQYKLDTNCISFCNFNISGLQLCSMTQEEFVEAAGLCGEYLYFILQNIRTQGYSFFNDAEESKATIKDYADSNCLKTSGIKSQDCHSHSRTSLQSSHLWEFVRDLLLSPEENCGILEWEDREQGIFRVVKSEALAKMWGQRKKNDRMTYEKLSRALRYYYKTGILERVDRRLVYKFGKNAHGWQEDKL
The settings on record: protein: recombinant; tags: N-terminal GST; dsDNA, one strand shown. The procedure, abridged: as §1

A further assay concerns the target T12, ETV3 (Homo sapiens, UniProt P41162-2 1-143).
T12 sequence: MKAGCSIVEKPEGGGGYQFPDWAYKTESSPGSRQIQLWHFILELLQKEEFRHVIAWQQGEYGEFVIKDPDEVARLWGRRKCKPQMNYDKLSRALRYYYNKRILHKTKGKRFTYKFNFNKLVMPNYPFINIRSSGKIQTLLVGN
The note with it: protein: recombinant; tags: N-terminal GST; dsDNA, one strand shown. The essentials:
as §1

The target of the next assay is ETV6 (Homo sapiens, UniProt P41212 1-452). The settings on record: protein: recombinant; tags: N-terminal GST; dsDNA, one strand shown. The procedure, abridged: as §1
Sequence of ETV6 (P41212 whole entry): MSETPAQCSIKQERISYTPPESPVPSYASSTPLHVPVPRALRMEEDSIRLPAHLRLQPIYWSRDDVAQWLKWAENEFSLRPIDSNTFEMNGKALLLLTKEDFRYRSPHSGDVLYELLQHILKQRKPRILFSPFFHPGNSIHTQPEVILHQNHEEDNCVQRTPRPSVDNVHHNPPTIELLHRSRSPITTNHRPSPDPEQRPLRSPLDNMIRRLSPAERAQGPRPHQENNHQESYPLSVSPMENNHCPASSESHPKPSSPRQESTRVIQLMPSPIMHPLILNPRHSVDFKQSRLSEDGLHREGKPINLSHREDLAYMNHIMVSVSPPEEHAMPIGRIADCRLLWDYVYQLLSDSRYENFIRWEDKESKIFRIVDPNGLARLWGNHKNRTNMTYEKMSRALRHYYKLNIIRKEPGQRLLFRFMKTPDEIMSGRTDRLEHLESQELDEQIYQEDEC

Sequence of ETV5 (P41161 whole entry): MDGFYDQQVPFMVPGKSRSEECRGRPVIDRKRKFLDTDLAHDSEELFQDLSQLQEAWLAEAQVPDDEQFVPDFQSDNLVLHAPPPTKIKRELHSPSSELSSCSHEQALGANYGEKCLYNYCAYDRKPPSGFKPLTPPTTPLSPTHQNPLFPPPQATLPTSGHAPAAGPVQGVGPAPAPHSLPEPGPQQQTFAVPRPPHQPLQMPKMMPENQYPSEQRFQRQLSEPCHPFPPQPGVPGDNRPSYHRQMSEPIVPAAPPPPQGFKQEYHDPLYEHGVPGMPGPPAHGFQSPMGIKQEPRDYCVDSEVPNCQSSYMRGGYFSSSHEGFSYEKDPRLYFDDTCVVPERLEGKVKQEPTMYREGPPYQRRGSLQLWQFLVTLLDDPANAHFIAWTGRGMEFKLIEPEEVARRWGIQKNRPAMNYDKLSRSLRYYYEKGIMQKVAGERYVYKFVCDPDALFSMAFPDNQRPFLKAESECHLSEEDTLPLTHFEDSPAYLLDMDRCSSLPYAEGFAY
Sequence of ETV1 (P50549 whole entry): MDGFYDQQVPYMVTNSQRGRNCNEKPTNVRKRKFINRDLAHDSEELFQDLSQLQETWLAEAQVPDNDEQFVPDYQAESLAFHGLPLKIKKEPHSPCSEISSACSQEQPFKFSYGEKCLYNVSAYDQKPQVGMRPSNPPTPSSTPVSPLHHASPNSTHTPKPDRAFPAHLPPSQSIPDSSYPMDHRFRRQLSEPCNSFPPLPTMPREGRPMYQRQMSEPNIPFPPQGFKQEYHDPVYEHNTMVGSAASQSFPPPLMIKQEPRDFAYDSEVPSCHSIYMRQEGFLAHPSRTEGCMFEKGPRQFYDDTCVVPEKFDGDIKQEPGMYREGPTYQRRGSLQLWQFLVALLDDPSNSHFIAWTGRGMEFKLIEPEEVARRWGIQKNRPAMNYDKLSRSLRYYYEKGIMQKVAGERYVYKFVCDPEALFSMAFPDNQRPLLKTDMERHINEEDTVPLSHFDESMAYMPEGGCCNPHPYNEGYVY
Sequence of CRX (O43186 whole entry): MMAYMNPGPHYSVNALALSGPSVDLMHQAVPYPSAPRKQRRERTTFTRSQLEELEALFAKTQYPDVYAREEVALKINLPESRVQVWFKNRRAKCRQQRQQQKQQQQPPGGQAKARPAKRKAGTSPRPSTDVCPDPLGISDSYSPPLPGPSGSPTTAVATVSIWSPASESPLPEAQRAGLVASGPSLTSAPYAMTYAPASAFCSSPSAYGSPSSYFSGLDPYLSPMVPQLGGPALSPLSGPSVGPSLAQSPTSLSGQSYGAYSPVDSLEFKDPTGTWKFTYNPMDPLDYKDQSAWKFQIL
Sequence of ELF4 (Q99607 whole entry): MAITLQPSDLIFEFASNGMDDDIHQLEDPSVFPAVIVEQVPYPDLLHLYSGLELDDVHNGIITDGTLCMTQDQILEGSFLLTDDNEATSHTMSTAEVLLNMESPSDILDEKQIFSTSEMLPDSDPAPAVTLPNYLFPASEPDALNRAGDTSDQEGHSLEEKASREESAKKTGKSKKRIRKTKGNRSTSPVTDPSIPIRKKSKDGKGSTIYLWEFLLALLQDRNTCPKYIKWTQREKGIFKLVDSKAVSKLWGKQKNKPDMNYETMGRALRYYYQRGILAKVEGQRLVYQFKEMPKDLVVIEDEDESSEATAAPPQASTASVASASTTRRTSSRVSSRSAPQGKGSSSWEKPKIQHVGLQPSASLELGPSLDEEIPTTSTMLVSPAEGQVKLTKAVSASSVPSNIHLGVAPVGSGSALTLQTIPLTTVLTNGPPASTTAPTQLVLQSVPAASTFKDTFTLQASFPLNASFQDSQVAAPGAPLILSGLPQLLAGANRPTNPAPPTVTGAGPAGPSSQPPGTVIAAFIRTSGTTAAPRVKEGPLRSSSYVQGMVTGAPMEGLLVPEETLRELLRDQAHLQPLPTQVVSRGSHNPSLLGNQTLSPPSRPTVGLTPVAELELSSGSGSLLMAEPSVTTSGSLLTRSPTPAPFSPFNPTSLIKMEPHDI
Sequence of HSF1 (Q00613 whole entry): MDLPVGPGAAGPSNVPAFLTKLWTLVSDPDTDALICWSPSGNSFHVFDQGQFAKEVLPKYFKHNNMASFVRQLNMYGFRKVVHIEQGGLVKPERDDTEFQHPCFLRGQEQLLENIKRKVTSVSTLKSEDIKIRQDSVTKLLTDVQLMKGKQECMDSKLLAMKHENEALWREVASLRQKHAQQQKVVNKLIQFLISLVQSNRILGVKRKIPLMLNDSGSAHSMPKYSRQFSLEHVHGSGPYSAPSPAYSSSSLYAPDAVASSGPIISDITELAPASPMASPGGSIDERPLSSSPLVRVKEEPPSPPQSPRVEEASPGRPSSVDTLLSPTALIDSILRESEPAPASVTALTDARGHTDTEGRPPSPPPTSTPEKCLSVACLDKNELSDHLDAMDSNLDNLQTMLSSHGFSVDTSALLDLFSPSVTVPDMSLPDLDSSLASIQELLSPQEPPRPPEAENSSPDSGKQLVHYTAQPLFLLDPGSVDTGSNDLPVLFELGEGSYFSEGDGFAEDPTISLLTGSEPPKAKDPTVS

With ACTTAT, the binding signal is 1.34 fold enrichment (6-mer frequency, TF over GST control) with FEV; 1.32 fold enrichment (6-mer frequency, TF over GST control) with ETV5; 1.73 fold enrichment (6-mer frequency, TF over GST control) in the assay with HSF1; 1.5 fold enrichment (6-mer frequency, TF over GST control) with SPIC; 1.35 fold enrichment (6-mer frequency, TF over GST control) with ELF4; 1.53 fold enrichment (6-mer frequency, TF over GST control) in the assay with ELK4. The binding signal was 1.35 fold enrichment (6-mer frequency, TF over GST control) with ETV2; 1.27 fold enrichment (6-mer frequency, TF over GST control) with ELF3; 2.2 fold enrichment (6-mer frequency, TF over GST control) with CRX; 1.42 fold enrichment (6-mer frequency, TF over GST control) with ETV1; 1.39 fold enrichment (6-mer frequency, TF over GST control) with ERF; 1.34 fold enrichment (6-mer frequency, TF over GST control) with ETV3L. The binding signal with ETS2 was 1.36 fold enrichment (6-mer frequency, TF over GST control); with SPDEF, 1.4 fold enrichment (6-mer frequency, TF over GST control); in the assay with ETV7 it was 1.21 fold enrichment (6-mer frequency, TF over GST control); in the assay with ELF5, 1.38 fold enrichment (6-mer frequency, TF over GST control); in the assay with ETV3, 1.35 fold enrichment (6-mer frequency, TF over GST control); with ETV6, 1.27 fold enrichment (6-mer frequency, TF over GST control).
